From ChEMBL document CHEMBL3988442, “University of Dundee, Small-Polar-MMV Screening Library” (2021)
Out of some 53,000 compounds screened, about 900 (1.7%) showed an effect of 50% or more. Shown is part of a subset that was picked to be rich in strong results.

What follows are molecules tested on Mycobacterium tuberculosis (assay: Cornell - Phenotypic assay to identify agents that inhibit growth of Mycobacterium tuberculosis). Settings: 10 mM as filed; unlikely as a test dose.
Format: functional
Design: scale not given: direction of the effect not stated beside the values

Structure (SMILES)	Percent Effect
CCCC(=O)N(CCN1CCOCC1)c1nc2c(OC)ccc(C)c2s1.Cl	-1.479%
CCn1c(C2CCCN2Cc2noc(C(C)(C)C)n2)nc2ccccc21 (stereo not given)	13.86%
COC1CCN(C(=O)CC(C)(C)C)CC(=O)N(C)c2ccccc21 (stereo not given)	2.903%
CN1CCC(NC(=O)Nc2ccc(F)c(Br)c2)C1=O (stereo not given)	-9.143%
O=C(c1cc(C2CC2)on1)N1C[C@H]2CC[C@](O)(c3ccc(F)cc3)[C@H]2C1	6.085%
COc1ccccc1N1CCC(CNCc2cccc(C#N)c2)C1 (stereo not given)	33.02%
CC(C)n1ccc(-c2cc(C(=O)NC3CC3)c3ccccn23)n1	-20.13%
O=C(Cc1ccccc1)NCc1ncc(-c2ccccc2C(=O)O)cn1	23.42%
CNc1[nH]nc(N)c1NC(=O)c1ccccc1	107.3%
Fc1ccc([C@@H]2COC[C@H]2NCc2cccc(F)c2)cc1.O=C(O)CC(O)(CC(=O)O)C(=O)O	12.54%
CCC1=N[C@@]2(CC[C@@H]3CN(CC4CC4)C[C@@H]32)C(=O)N1CC.O=C(O)C(F)(F)F	7.399%
CC(CNC(=O)Nc1ccc(C#N)cc1)N1CCc2ccccc21 (stereo not given)	62.86%
Cn1cnnc1SCc1cc2c(cc1Cl)OCO2	23.01%
c1ccc(-c2cc(CN3C[C@@H]4CC[C@H](C3)N(CC3CC3)C4)on2)cc1	34.91%
O=C(C1CCN(c2ccnc3ccc(Br)cc23)CC1)N1CCOCC1	-18.98%
COCc1nc(C(=O)N2CCCC(n3cccn3)C2)cs1 (stereo not given)	67.19%
CCc1noc(C(C)N2CCN(CC(C)C)CC2)n1 (stereo not given)	-14.43%
Cc1cc(F)ccc1N1CCCC(Nc2nccn3cnnc23)C1=O (stereo not given)	-2.577%
O=C(CNc1ccc(OC2CCOC2)cc1)NCc1ccc(F)cc1 (stereo not given)	70.37%
CC(Cn1cccn1)NCc1csc(-c2ccc(F)cc2)n1 (stereo not given)	35.16%
COc1cccc(CC(C)NC(=O)NCCNC(C)=O)c1 (stereo not given)	11.1%
COCC1COCCC12CCN(C(=O)COc1ccccc1C)CC2 (stereo not given)	-10.81%
COCCN(C)Cc1cn(C)nc1-c1ccc2c(c1)OCCO2	-52.38%
CN(C)S(=O)(=O)N1CC(c2nc(-c3ccsc3)no2)C1	18.06%
Cc1cccc2c1cnn2CCC(=O)NCc1csc(C2CC2)n1	28.59%
CC(C)C(NC(=O)N1CCN(c2ccc(Cl)cc2)CC1)C(=O)NC1CC1 (stereo not given)	93.48%
O=C(NCC1CC1)C1CCC2(CCN(C(=O)c3ccoc3)CC2)O1 (stereo not given)	-8.481%

Structure (SMILES)	Percent Effect
CCOCc1cnc2n1CCN(C(=O)c1ccccc1)C2C (stereo not given)	-22.66%
COCCC(=O)Nc1nccn1Cc1ccc(Br)cc1	27.83%
O=C1NCc2ccc(NC(=O)C3CCCN3c3nccs3)cc21 (stereo not given)	10.34%
Cc1cc(CNc2ccc3nc(C)sc3c2)no1	23.73%
CC(C(=O)N1CCOCC1)N1CCN(Cc2nccn2C)CC1 (stereo not given)	-9.72%
O=C1CC(c2ccsc2)c2sc(C(=O)O)c(-c3ccc(F)cc3)c2N1 (stereo not given)	105.2%
Cn1cc(CNC(=O)Nc2ccc(S(=O)(=O)C(F)F)cc2)cn1	33.37%
CN(Cc1cccc(F)c1)C(=O)CN1CCCCC1Cn1cncn1 (stereo not given)	-21.34%
CNC(=O)Cn1ccc2ccc(NC(=O)C(C)C)cc21	6.028%
N#Cc1ccc(C(=O)O)nc1/C=C/c1cccc(Cl)c1	-13.81%
Cc1cc2nc(C(C)C)cc(NCc3ccncc3)n2n1	-23.44%
Fc1cccc(CN2CCC(c3noc(-c4ccncc4)n3)CC2)c1F	8.868%
CCC(=O)N1CCC(c2cc(Nc3ncccn3)nc(C)n2)C1 (stereo not given)	-34.07%
C=C(C)COc1ccccc1C(=O)NCc1nc(C)cc(=O)[nH]1	11.83%
O=C(Nc1nc2c(s1)CCC2)NC1CCCC1	34.54%
COc1cccc(CC2CN(C3CC(C)(C)NC(C)(C)C3)CCO2)c1 (stereo not given)	-51.86%
COc1cccc(CN2CCC(c3nn(CCN)c4nccnc34)C2)c1 (stereo not given)	-33.21%
Cn1ncc2c(NCCn3cccc3)nc(C3CCCC3)nc21	23.68%
O=C(NCC1CC1)c1nnc2ccc(Cl)cc2n1	99.3%
OC[C@H]1CCCN1c1nccc(-c2c[nH]nc2C2CCCCC2)n1	4.191%
O=S1(=O)C[C@@H]2[C@H](C1)N(Cc1cc(Cl)cc(Cl)c1)CCN2CCO	-11.47%
CCC(C)NC(=O)c1snnc1-c1ccc(OC)cc1 (stereo not given)	21.58%
N#Cc1cccc(NC2CC(=O)N(C3Cc4ccccc4C3)C2)n1 (stereo not given)	53.28%
CCc1cc(NC2CCOCC2)n2nc(C)c(C)c2n1	14.02%
COc1ccccc1N1CCN(CC(=O)NC(C)c2ccco2)CC1 (stereo not given)	25.38%
COCc1nc2cc(NCc3sc(C)nc3C)ccc2o1	97.37%
Cc1cc(N2CCC(O)(CN(C)C(=O)CCN)C2)c2cnccc2n1 (stereo not given)	27.99%

Structure (SMILES)	Percent Effect
O=C(c1cncs1)N1CCCC1c1ccn[nH]1 (stereo not given)	104.4%
CCC(CC)C(=O)N1CCN(Cc2nc3ccccc3c(=O)[nH]2)CC1	5.405%
COC(=O)C(NC(=O)c1ccc(NC2CC2)nc1)c1ccccc1 (stereo not given)	107%
COC(=O)c1ccc(N2CCC(C(O)c3ccccc3)CC2)nn1 (stereo not given)	106%
COc1ccc2c(c1)C1(CCN(Cc3nccs3)CC1)N(C)CC2.O=C(O)C(F)(F)F.O=C(O)C(F)(F)F	-9.444%
Cc1nn(C)cc1NC(=O)CN1CCC(Oc2cnccn2)CC1	11.01%
COC(=O)[C@H](C)NC(=O)c1cc(-c2cccc(Cl)c2)no1	105.7%
CC(C)CN1C[C@H]2C[C@H](C(=O)Nc3cccnc3)[C@@H](C1)O2	6.477%
CC(C(=O)NCC(C)(C)c1ccc2c(c1)OCCO2)n1cncn1 (stereo not given)	-4.418%
O=C(CN(Cc1ccccc1)CC1CCOCC1)NC(=O)NC1CC1	16.06%
Cc1cc(NC(=O)NCc2nccn2C)ccc1OC(C)C	35.97%
COC(=O)c1cccn1C1CCN(C(=O)c2ccc(C)[nH]c2=O)CC1	-31.25%
Cn1c2ccccc2c2ncn(CCCN3CCOCC3)c(=O)c21	-22.77%
CCN(CC(C)C#N)C(=O)CNc1cc(Cl)ccc1C(N)=O (stereo not given)	-0.05585%
COCCN1CC[C@]2(CN(C(=O)c3ccc[nH]3)C[C@H]2C)C1=O	14.18%
CC(=O)N1CCN(c2cc(CCNC(=O)C(C)C)nc(C3CC3)n2)CC1	-12.23%
CO[C@H]1CCN(c2nnc(C)s2)C[C@@H]1Cc1ccccc1.O=C(O)C(F)(F)F	35.25%
CC(C)CCc1n[nH]c(C(=O)O)c1Br	50.18%
O=C(CCn1ccc(=O)[nH]c1=O)N1CCC(Oc2ncccc2Cl)CC1	20.85%
CCOCC(=O)Nc1nccn1Cc1ccc(Br)cc1	58.9%
Cc1c(C(=O)NC(C)C(C)C)nnn1-c1cccc2c1CCN(C)C2 (stereo not given)	4.546%
Cc1cc(C(=O)Nc2cccn(Cc3ccc(F)cc3)c2=O)no1	24.65%
CCOCC(=O)N1CCC(CSCc2ccco2)CC1	34.18%
COc1ccc(-c2nc(CNCCn3cccn3)cs2)cc1	49.39%
Cn1cc(CNC2CCCOc3c2ccc2ccccc32)cn1 (stereo not given)	52.41%
O=C(Nc1ccccc1OC1CCOC1)c1cc[nH]n1 (stereo not given)	-18.84%
CS(=O)(=O)N[C@H]1CCO[C@]2(CCN(C(=O)c3ccccn3)C2)C1.O=C(O)C(F)(F)F	4.539%

Structure (SMILES)	Percent Effect
Clc1ccc(C2(CNC3=NCCN3)CC2)cc1.I	-15.81%
CCn1ncc(CN2CCC(c3ncc(Cl)cc3S(C)(=O)=O)CC2)c1C	50.49%
Cc1nc(CN2C[C@H]3C[C@H](C(=O)NCC4CC4)N(C)[C@H]3C2)cs1.O=C(O)C(F)(F)F.O=C(O)C(F)(F)F.O=C(O)C(F)(F)F	-25.01%
COC(=O)c1cc(C(=O)N2CCc3ccc(F)cc3C2C)ccn1 (stereo not given)	5.538%
CCS(=O)(=O)N1CCc2ccc(NC(=O)Nc3cccc(C#N)c3)cc21	83.89%
CC(=O)N1CCC(c2nccnc2CNC(=O)c2cc[nH]n2)CC1	-11.98%
CC(OCC1CC1)C(=O)Nc1nccn1Cc1ccccc1 (stereo not given)	51.13%
CCc1ccc(CN(Cc2ccccc2)CC(C)CO)nc1 (stereo not given)	46.77%
CC(=O)c1nn(-c2ccccc2Cl)c(C)c1C(C)=O	14.3%
CN(Cc1noc(C(C)(C)C)n1)Cc1ccccc1N1CCCCC1	2.184%
Cc1nccn1-c1nccnc1C1CCCN(C2CCCC2)C1 (stereo not given)	-26.29%
CC(C)N(C)S(=O)(=O)N(C)Cc1ccc2c(c1)OCO2	-6.095%
O=C(c1cnc(O)cn1)N1C[C@@H]2CC[C@H](C1)N(Cc1ccccc1)C2	9.482%
Cc1nc(CN2CCc3nc(NC(C)C)nc(C)c3C2)cs1	38.07%
COc1cccc2c3c(c(=O)n(C)c12)CCC(C)(C)O3	52.61%
COCCS(=O)(=O)c1ncc(CN(C)CC(C)C)n1Cc1ccccc1	-3.776%
CCS(=O)(=O)Nc1ccn(Cc2ccc(F)cc2Cl)n1	28.06%
Cc1noc(C)c1NC(=O)CCn1cc(Br)ccc1=O	22.38%
c1ccc(-c2nc(CCNCc3ccncc3)co2)cc1	-12.86%
Cc1nn(C)c2nc(NC3CCNCC3)sc12	23.18%
Cc1nnc(N2CCCC3(CN(Cc4nccn4C)CCO3)C2)o1 (stereo not given)	-3.973%
Cc1nn2c(NC(=O)CSc3nccn3C)csc2nc1=O	-11.03%
CC(=O)N1CCOC(c2ccnc(N(C)C)n2)C1 (stereo not given)	23.94%
CCNC(=O)c1ccoc1CN1c2ccccc2CC1C (stereo not given)	70.88%
